# IL-1B inflam inh – blocks inflammasome-driven IL-1 beta release | THP-1 LPS/ATP IL-1B secretion, AlphaLISA, 16 h; stronger effect = lower value | activity change, % at 57.5 µM | hit rate 4.7% among 360,000 | AID 743279; in the data active = activity change below about -50%; inconclusive = mostly about -30% to -49%; also: % is scaled to controls: 0 for no effect and ±100 for the full control effect
#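 Secreted IL-1B measured by AlphaLISA bead assay after 16 h compound exposure of THP-1 cells; compounds (final up to 57.5 uM) added 1 h before LPS (250 ng/mL) and ATP (1.25 mM) stimulation; lower signal means less secretion.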
# DT40 TDP1 CPT – growth inhibition of DT40 Tdp1-/-;hTDP1 cells with camptothecin (screen for TDP1 inhibitors) | hit rate 12% among 420,000 | chicken DT40 Tdp1-/-;hTDP1 cells + 20 nM CPT, ATP luminescence, 48 h | AID 686979 | Potency, µM (titrated, usually from 46.2 µM), for inactives: at the top dose activity change, negative = growth inhibition, most hits filed as inhibitors; also: potency is read from the fitted curve at half-maximal effect; % is scaled to controls: 0 for no effect and ±100 for the full control effect; nearly all actives have a fitted effect of over 55% in size
#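 Chicken DT40 Tdp1-/- cells stably complemented with human TDP1 were seeded at 400 cells/well in medium containing 20 nM camptothecin, exposed to pin-transferred compounds, and grown at 37 °C for at least 48 hr. Viability was read as ATP luminescence.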
# D3 ag – activates the human D3 dopamine receptor; max activation, %; hit rate 0.58% among 410,000; D3R DiscoveRx beta-arrestin cells, luminescence, 90 min; P35462; in the data active = max activation above about 30%; also: 0% is about no effect
# Target sequence (P35462 whole entry, looked up): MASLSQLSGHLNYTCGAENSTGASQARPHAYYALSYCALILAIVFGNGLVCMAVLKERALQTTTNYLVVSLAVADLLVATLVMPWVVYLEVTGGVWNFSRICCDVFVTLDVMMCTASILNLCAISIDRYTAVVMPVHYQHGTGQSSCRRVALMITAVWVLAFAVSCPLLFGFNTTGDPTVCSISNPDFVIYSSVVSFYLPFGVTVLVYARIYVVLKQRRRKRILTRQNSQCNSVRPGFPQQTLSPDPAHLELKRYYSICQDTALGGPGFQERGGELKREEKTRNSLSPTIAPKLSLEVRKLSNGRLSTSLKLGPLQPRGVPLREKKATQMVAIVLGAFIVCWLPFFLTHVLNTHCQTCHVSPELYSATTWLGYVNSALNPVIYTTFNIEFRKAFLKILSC
#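 Agonist-mode cell screen: cells plated at 1500/well and incubated overnight at 37 °C, then exposed to library compounds for 90 min at 37 °C. Detection reagent was added for 30–60 min at room temperature, and luminescence was read.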
# TDP1 cell noCPT – qHTS for Inhibitors of human tyrosyl-DNA phosphodiesterase 1 (TDP1): qHTS in cells in absence of CPT; hit rate 15% among 420,000; Potency, µM (series often up to 46.2 µM), inactives show at the highest dose activity change, negative = growth inhibition, most hits filed as inhibitors; DT40 Tdp1-/- hTDP1 cells, no CPT, ATP luminescence, 48 h; also: potency is read from the fitted curve at half-maximal effect; % is scaled to controls: 0 for no effect and ±100 for the full control effect; nearly all actives have a fitted effect of over 55% in size
#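 Growth of hTDP1-complemented DT40 Tdp1-knockout cells is measured by ATP luminescence after at least 48 hr compound exposure at 37 °C, with DMSO substituting for the 20 nM CPT used in the parallel screen.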
# ClpP mod – qHTS Assay for Activators of ClpP; purified B. subtilis ClpP, FRET peptide cleavage, 20 min; Potency, µM (top dose mostly 57.5 µM), for the others: top-dose activity change, negative = active; hit rate 1.9% among 340,000; active = well fitted falling curve with a large enough effect; inconclusive = small, poorly fitted or top-dose-only effect; inactive = no such curve, though single readings can be large or run the other way; also: potency is read from the fitted curve at half-maximal effect; the source files actives as falling curves though it sought activators and does not explain the sign; nearly all actives have a fitted effect of over 65% in size
# Target sequence (P80244 whole entry, looked up): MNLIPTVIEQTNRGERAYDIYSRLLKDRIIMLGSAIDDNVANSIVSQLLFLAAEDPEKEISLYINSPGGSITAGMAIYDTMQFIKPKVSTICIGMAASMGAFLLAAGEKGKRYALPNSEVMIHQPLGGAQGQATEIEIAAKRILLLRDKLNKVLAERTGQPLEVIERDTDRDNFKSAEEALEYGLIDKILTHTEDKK
#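 ClpP 10 microg/mL final, pH 8 Tris/KCl buffer with BSA, glycerol, Tween-20; compound pinned in; FRET-FV substrate; RT 20 min; Ex320/Em430; ΔFRET vs ADEP 5.8 microM, DMSO, no enzyme.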
# D3 antag – antagonists of human D3 dopamine receptor; P35462; D3R cells, DiscoveRx beta-arrestin luminescence, antagonist mode; stronger effect = lower value; max response, negative = inhibition, %; hit rate 2.5% among 360,000; AID 652054; in the data active = max response below about -50%; inconclusive = no clear call, values can overlap the other calls; also: % is scaled to controls: 0 for no effect and ±100 for the full control effect
#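 Cells plated overnight at 1500 cells/well, then exposed to library compounds with dopamine controls for 90 minutes at 37 degrees C. DiscoveRx reagent added for 30–60 minutes at room temperature; luminescence read, quantitative HTS format.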
# * marks the source's active call; other numbers are inactive results; u = inconclusive; x = no result given; ! = a repeat was not active. The list is not random: actives were taken first. Their share in the collection is about 21%. Unless noted, calls follow the shape of the dose curve; as a rule, active = well fitted inhibition curve with a large enough effect; inconclusive = small, poorly fitted or top-dose-only effect; inactive = flat fitted curve, though single readings scatter.
SMILES,IL-1B inflam inh,DT40 TDP1 CPT,D3 ag,TDP1 cell noCPT,ClpP mod,D3 antag
CCCc1nnc(NC(=O)CSc2nnc(-c3ccco3)n2C)s1,13,17%,1,3%,x,-10
C[C@H](NC(=O)c1ccccc1Cl)C(=O)OCC(=O)NNC(=O)c1cccs1,4,2%,-15,-15%,-2%,-55*
O=C(NCC(c1cccs1)N1CCOCC1)C1CCN(S(=O)(=O)c2ccccc2C(F)(F)F)CC1 (centres undefined),22,-2%,8,-1%,-2%,-7
Cc1coc2cc3oc(=O)c(CCC(=O)N4C[C@H]5C[C@@H](C4)c4cccc(=O)n4C5)c(C)c3cc12,-13,-25%,-10,u,4%,0
COc1ccc(CN2C(=O)/C(=C/c3ccncc3)SC2=S)cc1,-82*,23µM*,-3,9.2µM*,0%,-18
c1ccc(Oc2cccc(OCCCCN3CCCC3)c2)cc1,0,u,-15,18µM*,0%,-18
CCOc1ccc2c(c1)c(=O)c(C(=O)c1ccccc1)cn2Cc1ccccc1,x,21µM*,-18,15µM*,-5%,x
O=C(NC(c1ccc(Cl)cc1)c1cc(Cl)c2cccnc2c1O)c1cccnc1 (centres undefined),u,5.2µM*,2,4.1µM*,1%,-100*
O=S(=O)(Nc1ccc(-c2ccc3nncn3n2)cc1)c1cccs1,13,2%,11,-26%,x,-13
CCOC(=O)C1CCCN(S(=O)(=O)c2ccc(F)c(C(=O)Nc3ccc(F)c(F)c3)c2)C1 (centres undefined),-66*,23µM*!,-3,16µM*,-4%,10
COC(=O)c1cnn(-c2ccccc2)c1/C=N/NC(=S)Nc1ccccc1,91,u,7,21µM*,0%,-5
CCC(=O)Nc1c(S(=O)(=O)c2ccc(C)cc2)c2nc3ccccc3nc2n1C(C)c1ccccc1 (centres undefined),2,u,6,u,20µM*,8
COc1ccc(N2C(=O)CC(Sc3nc4ccccc4s3)C2=O)cc1 (centres undefined),9,2.9µM*,-5,3.7µM*,x,-1
CC(C)NS(=O)(=O)c1ccc(NC(=O)NC2CCCCC2)cc1,-9,-26%,-7,-14%,-5%,9
CC(C)(C)c1ccc(O)c(/C=N\O)c1,-9,-11%,1,-13%,-1%,31
CCCCOC(=O)c1sc2nc(C)cc(C)c2c1N,u,u,17,u,x,10
COC(=O)[C@@]12C[C@@H](CC(=O)NCCc3ccccc3OC)C(=O)N(Cc3ccc4c(c3)OCO4)C1=CCC(C)(C)C2,u,u,-18,u,-1%,u
CC(=O)Nc1ccc(NC(=O)C2CCN(c3ccc(C(F)(F)F)cn3)CC2)cc1,54,-7%,3,u,x,11
Cc1ccc(C(=O)c2ccc(C)cc2)cc1,-25,u,2,-23%,x,23
CCOC(=O)Cc1ccc(Nc2nc3cc(-c4sccc4C)sc3c(=O)n2C)cc1,0,2.9µM*,-9,3.7µM*,5%,8
CCc1ccc(S(=O)(=O)c2cn(CC(=O)Nc3cccc(C)c3)c3ccc(Cl)cc3c2=O)cc1,x,2%,4,-27%,1%,x
Cc1ccc2nc(Nc3ccc(F)cc3)c3nncn3c2c1,27,-17%,0,7%,4%,-10
OC(CNCCc1ccc(Cl)cc1)COc1cc(Cl)ccc1Cl (centres undefined),-18,16µM*,-6,u,0%,-26
O=C(NC(=S)Nc1cccnc1)c1ccccc1,1,-9%,-5,-19%,x,-19
CCCOc1cccc(C(=O)Nc2ccc(-c3nc4ccccc4o3)cc2)c1,x,u,8,13µM*,4%,x
SMILES,IL-1B inflam inh,DT40 TDP1 CPT,D3 ag,TDP1 cell noCPT,ClpP mod,D3 antag
Cc1noc2ncnc(N3CCN(c4ccccc4F)CC3)c12,x,21µM*,-1,23µM*,1%,x
CCCN1CCN(CCCNC(=S)Nc2ccc3nc(N4CCN(CC)CC4)cc(C)c3c2)CC1,-13,u,-18,u,4%,u
COc1cc(C(=O)OCC(=O)N2CCCC2=O)cc(OC)c1C,-7,2%,5,17%,-13%,1
Cc1ccc(C)c(Nc2nn3c(=O)c4cc5c(cc4nc3s2)OCO5)c1,x,16µM*,3,18µM*,-1%,x
O=C1CCCc2ccccc2N1Cc1ccc(F)cc1,4,12µM*,6,u,0%,-4
Cc1cccc(N2CCN(C(=O)c3ccc4c(c3)c(C)c(C)n4C)CC2C)c1 (centres undefined),-23,16µM*,8,21µM*,-3%,19
CN(C1CCCCC1)S(=O)(=O)c1ccc2c(c1)CCC(=O)N2,13,-9%,0,-11%,1%,2
C/C(=N\NC(=O)c1c(Cl)cnn1C)c1cccnc1,25,6%,-1,22%,0%,5
O=C(NCCN1CCC(n2c(=O)[nH]c3ccccc32)CC1)c1ccccc1Cl,-23,u,-12,u,-3%,-100*
Cc1cc(C)nc(/N=C(\N)Nc2ccc3c(c2)OCCO3)n1,-78*,21µM*,-6,u,1%,-1
COc1ccc(N2CCN(C(=O)c3ccccc3N(C)S(=O)(=O)c3ccccc3)CC2)cc1,12,u,5,u,2%,22
COc1cc(/C=N/NC(=O)c2ccc3ccccc3c2)ccc1Oc1ccc([N+](=O)[O-])cn1,-29,u,1,u,x,-5
O=C(C1CC1)N1CCC(c2nc(-c3ccc(S(=O)(=O)NCC4CCCO4)cc3)no2)CC1 (centres undefined),0,13µM*,28,14µM*,1%,16
COc1ccc(C(CNC(=O)C2CC(=O)N(Cc3ccccc3)C2)N2CCCC2)cc1 (centres undefined),-12,-9%,-2,5%,-6%,-10
